Lmaj promast = Leishmania major promastigote growth inhibition. 9% of 200,000 active. inhibition, % at 10 µM. Leishmania major promastigotes, resazurin fluorescence viability; in the data active = inhibition above about 50%;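 note: promastigotes grown with compound for 44 hours at 28 °C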
Arbovirus anti = antivirals against arbovirus infection. arbovirus infection cell-based antiviral screen. 0.37% of 200,000 active. AID 1251. inhibition, % at 10 µM; in the data active = inhibition above about 30%
CHOP inhibitor = blocks CHOP induction under ER stress; CHO-K1 CHOP-promoter luciferase, tunicamycin-induced, 15-18 h; inhibition, % at 10 µM; 3.8% of 220,000 active;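 active = compounds that reduced the stress-induced luciferase reporter signal by more than about 70% of percent inhibition, limit read from the data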;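 note: 0% = tunicamycin plus vehicle and 100% = wells without tunicamycin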
WT yeast gro inh = growth inhibition of WT yeast, mitochondrial fusion screen | 2.1% of 190,000 active | AID 1362 | mitochondrial fusion phenotypic screen, WT strain | inhibition, % at 10 µM; in the data active = inhibition above about 58%; tested in S. cerevisiae
Starred values were filed as active, the others as inactive. Compounds with a hit are over-represented: about 12% of the library has one in this group of screens.

Clc1ccc(-c2cn(-c3ccc(Cl)cc3)c3[n+]2CCCCC3)cc1 was read as CHOP inhibitor -17.4.
Cc1ccn2c(Nc3ccc4c(c3)OCO4)c(-c3ccccn3)nc2c1 was read as Lmaj promast 100.5*, Arbovirus anti -16.7, CHOP inhibitor 77.7* and WT yeast gro inh 14.3.
O=C1c2ccccc2-c2nnc(-c3ccccc3)cc21 was read as Lmaj promast -2.9, Arbovirus anti -10.6, CHOP inhibitor 72.8* and WT yeast gro inh 31.4.
Screening Cc1cc(C)nc(NS(=O)(=O)c2ccc(NC(=O)c3ccco3)cc2)n1 returned Lmaj promast -4.9, Arbovirus anti 4.3, CHOP inhibitor -0.3 and WT yeast gro inh 5.5.
Screening CCn1c(SCC(=O)Nc2nccc(C)n2)nc2ccccc21 returned CHOP inhibitor 9.6.
O=C(NCCCn1ccnc1)c1cc(-c2cccc(O)c2)on1 was read as CHOP inhibitor 3.1.
For Cc1nc(N)sc1N=Nc1ccc(Br)cc1 the results were Lmaj promast 5.4, Arbovirus anti -18.7, CHOP inhibitor 45.1 and WT yeast gro inh 66.3*.
Screening COc1cccc(CNC(=O)Cc2nc3nc(C)cc(C)n3n2)c1 returned Lmaj promast 7.2, Arbovirus anti -11.6, CHOP inhibitor 2.0 and WT yeast gro inh 5.6.
`NC(N)=NCCCCN=C(N)N` gave CHOP inhibitor -1.6.
For COc1ccc(N2CCN(CC(O)COc3ccccc3[N+](=O)[O-])CC2)cc1 (centres undefined) the results were Lmaj promast 92.2*, Arbovirus anti 9.7, CHOP inhibitor -11.6 and WT yeast gro inh -2.9.
COc1ccc(Oc2c(-c3ccc(O)cc3O)n[nH]c2C)cc1 was read as Lmaj promast -9.9, Arbovirus anti -11.0, CHOP inhibitor 29.9 and WT yeast gro inh -10.5.
CC(=O)c1ccc(OCCCC(=O)Nc2cccc(S(=O)(=O)N(C)C)c2)cc1 was read as Lmaj promast 58.4*, Arbovirus anti 1.2, CHOP inhibitor 18.9 and WT yeast gro inh 7.7.
`CC1(C)CC(=O)C(C=Nc2ccc3[nH]ncc3c2)=C(O)C1` gave Lmaj promast 1.2, Arbovirus anti 3.8, CHOP inhibitor 21.2 and WT yeast gro inh 84.2*.
Cc1c(C(=O)N2CCc3ccccc32)oc2ccccc12 was read as Lmaj promast 81.2*, Arbovirus anti -4.3, CHOP inhibitor 24.6 and WT yeast gro inh 31.9.
Screening Cc1cc(C)nc(-n2nc(C)cc2NC(=O)c2cccc(S(=O)(=O)N3CCCCC3)c2)n1 returned Lmaj promast 72.2*, Arbovirus anti -0.6, CHOP inhibitor 106.8* and WT yeast gro inh 3.0.
For Cc1cc(C)n2nc(/C(C#N)=C/c3ccccn3)c(C#N)c2n1 the results were Lmaj promast 97.0*, Arbovirus anti -5.8, CHOP inhibitor -198.2 and WT yeast gro inh 4.0.
For O=C1CN(C(=O)CN2CCOCC2)C(c2ccccc2)c2cc(Br)ccc2N1 (centres undefined) the results were Lmaj promast -0.1, Arbovirus anti 8.1, CHOP inhibitor 24.9 and WT yeast gro inh 9.0.
Cc1ccc2c(c1)CCCN2C(=O)c1ccc2c(c1)OCO2 was read as Lmaj promast 35.9, Arbovirus anti -7.2, CHOP inhibitor 37.8 and WT yeast gro inh 19.1.
Screening CN(C)S(=O)(=O)c1cccc(NC(=O)COC(=O)CCOc2ccccc2)c1 returned Lmaj promast -0.2, Arbovirus anti 2.9, CHOP inhibitor 24.9 and WT yeast gro inh -20.8.
For Cn1nc(C(C)(C)C)cc1C(=O)NCc1ccc(N2CCCC2=O)cc1 the results were Lmaj promast -0.1, Arbovirus anti 6.6, CHOP inhibitor 83.3* and WT yeast gro inh -9.2.
Screening COc1cccc(N=Nc2c(N)[nH]n3c(=O)cc(-c4ccccc4)nc23)c1 returned Lmaj promast 92.5*, Arbovirus anti -30.8, CHOP inhibitor 67.1 and WT yeast gro inh 9.4.
CCOC(=O)C(=CNc1cc(C)nn1-c1ccc(C)cc1)C(=O)OCC was read as Lmaj promast 6.1, Arbovirus anti 15.3, CHOP inhibitor 42.2 and WT yeast gro inh 13.4.
For Cc1nnc(SCc2cccc([N+](=O)[O-])c2)[nH]c1=O the results were Lmaj promast 3.3, Arbovirus anti 5.8, CHOP inhibitor 5.5 and WT yeast gro inh -8.9.
`N[C@@H](COP(=O)(O)O)C(=O)O` gave CHOP inhibitor -7.9.
`CSc1ncc(CN2CCN(CCC(C)C)C(CCO)C2)cn1` (centres undefined) gave Lmaj promast 0.8, Arbovirus anti -10.6, CHOP inhibitor 1.7 and WT yeast gro inh -13.3.
C=CCNS(=O)(=O)CC12CCC(CC1=O)C2(C)C (centres undefined) was read as Lmaj promast -1.4, Arbovirus anti 5.6, CHOP inhibitor 10.8 and WT yeast gro inh -15.5.
For O=[N+]([O-])c1ccc(/C=N/n2cnc3ccccc32)s1 the results were Lmaj promast 100.3*, Arbovirus anti -36.5, CHOP inhibitor 83.2* and WT yeast gro inh 53.2.
For CCOC(=O)Cc1cnc(NC(=O)CSc2nc(C)c(CC)c(=O)[nH]2)s1 the results were Lmaj promast -1.5, Arbovirus anti 0.4, CHOP inhibitor 1.9 and WT yeast gro inh 0.1.
Cn1ccnc1SCC(=O)Nc1cc(C(F)(F)F)ccc1N1CCOCC1 was read as Lmaj promast -2.5, Arbovirus anti 6.4, CHOP inhibitor 36.3 and WT yeast gro inh 8.4.
Screening S=c1[nH]ncn1/N=C/c1cccc(Oc2ccccc2)c1 returned Lmaj promast -12.5, Arbovirus anti -3.4, CHOP inhibitor 7.1 and WT yeast gro inh 72.9*.
`O=C(Nc1ccccc1Cl)c1cccc(COc2cc(Cl)ccc2Cl)c1` gave Lmaj promast 0.1, Arbovirus anti -23.9, CHOP inhibitor 14.9 and WT yeast gro inh -20.4.
Screening COc1ccc(-c2cn(-c3ccc(Br)cc3)c3[n+]2CCS3)cc1 returned Lmaj promast 100.0*, Arbovirus anti -3.4, CHOP inhibitor -10.5 and WT yeast gro inh -6.7.
For CCOC(=O)c1c(N)nn(C(=O)C(C)(C)C)c1-c1ccccc1 the results were Lmaj promast 2.3, Arbovirus anti -2.9, CHOP inhibitor 93.6* and WT yeast gro inh 8.9.
COCCNCCCCSc1ccc(Cl)cc1 was read as Lmaj promast 91.6*, Arbovirus anti -30.7, CHOP inhibitor 69.7 and WT yeast gro inh 8.5.
Screening COc1ccc(CN2C3CCCC2CC(NC(=O)Nc2ccccc2C)C3)cc1 (centres undefined) returned Lmaj promast 85.0*, Arbovirus anti -5.3, CHOP inhibitor 0.9 and WT yeast gro inh 8.2.
For CCOC(=O)Cn1nnc(-c2ccc(OCC(C)C)cc2)n1 the results were Lmaj promast -3.7, Arbovirus anti -0.7, CHOP inhibitor 70.5* and WT yeast gro inh 9.2.
Screening COC1CCCN(Cc2cn(C)nc2-c2ccc(Oc3ccccc3)cc2)C1 (centres undefined) returned Lmaj promast 72.9*, Arbovirus anti -3.0, CHOP inhibitor 19.3 and WT yeast gro inh 2.2.

Screening data: PubChem BioAssay, several laboratories
